# Numbering of substitutions follows the chain as printed.
# Tests used:
# Test in all cases: PBM; 200 nM protein, PBS
# Details in all cases: dsDNA, one strand shown
# CRX [1] = target: CRX (Homo sapiens, UniProt O43186 26-111)
# CRX [2] = target: CRX (Homo sapiens, UniProt O43186 26-111, E42D)
# MSX2 [3] = target: MSX2 (Homo sapiens, UniProt P35548 130-214, R199I)
# ALX1 [4] = target: ALX1 (Homo sapiens, UniProt Q15699 118-204, L144V)
# ALX1 [5] = target: ALX1 (Homo sapiens, UniProt Q15699 118-204, L144R)
# MSX2 [6] = target: MSX2 (Homo sapiens, UniProt P35548 130-214)
# VAX1 [7] = target: VAX1 (Homo sapiens, UniProt Q5SQQ9 86-172)
# MSX2 [8] = target: MSX2 (Homo sapiens, UniProt P35548 130-214, F161Y)
# VAX1 [9] = target: VAX1 (Homo sapiens, UniProt Q5SQQ9 86-172, T142I)
# CRX [10] = target: CRX (Homo sapiens, UniProt O43186 26-111, R41L)
# ALX1 [11] = target: ALX1 (Homo sapiens, UniProt Q15699 118-204)
# VAX1 [12] = target: VAX1 (Homo sapiens, UniProt Q5SQQ9 86-172, K157R)
# HOXC10 [13] = target: HOXC10 (Homo sapiens, UniProt Q9NYD6 254-340)
# HOXC10 [14] = target: HOXC10 (Homo sapiens, UniProt Q9NYD6 254-340, K271E)
# PAX4 [15] = target: T1, PAX4 (Homo sapiens, UniProt O43316 9-242, R200K)
# T1 sequence: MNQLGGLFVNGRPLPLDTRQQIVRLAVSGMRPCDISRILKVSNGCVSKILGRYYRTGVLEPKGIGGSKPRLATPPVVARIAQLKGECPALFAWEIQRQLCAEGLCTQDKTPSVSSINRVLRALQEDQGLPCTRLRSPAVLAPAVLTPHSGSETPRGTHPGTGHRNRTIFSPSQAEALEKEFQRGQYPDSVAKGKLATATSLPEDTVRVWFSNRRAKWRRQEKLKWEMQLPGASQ
# PITX2 = PITX2 (Homo sapiens, UniProt Q99697 72-157)
# PAX4 [16] = target: T2, PAX4 (Homo sapiens, UniProt O43316 9-242, F177Y)
# T2 sequence: T1 sequence with F169Y, K192R
# NKX2-6 [17] = target: T3, NKX2-6 (Homo sapiens, UniProt A6NCS4 118-204, R150C)
# T3 sequence: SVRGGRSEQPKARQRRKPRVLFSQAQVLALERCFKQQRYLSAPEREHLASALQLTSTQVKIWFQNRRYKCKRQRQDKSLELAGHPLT
# HOXA2 [18] = target: HOXA2 (Homo sapiens, UniProt O43364 129-215, R185T)
# HOXA2 [19] = target: HOXA2 (Homo sapiens, UniProt O43364 129-215, R185K)
# HOXA2 [20] = target: HOXA2 (Homo sapiens, UniProt O43364 129-215, Y150S)
# HOXA2 [21] = target: HOXA2 (Homo sapiens, UniProt O43364 129-215)
# PAX4 [22] = target: T4, PAX4 (Homo sapiens, UniProt O43316 9-242)
# T4 sequence: T1 sequence with K192R
# NKX2-6 [23] = target: T5, NKX2-6 (Homo sapiens, UniProt A6NCS4 118-204)
# T5 sequence: T3 sequence with C33R
# PAX4 [24] = target: T6, PAX4 (Homo sapiens, UniProt O43316 9-242, R200Q)
# T6 sequence: T1 sequence with K192Q
# PAX4 [25] = target: T7, PAX4 (Homo sapiens, UniProt O43316 9-242, F177V)
# T7 sequence: T1 sequence with F169V, K192R
# NKX2-6 [26] = target: T8, NKX2-6 (Homo sapiens, UniProt A6NCS4 118-204, F151L)
# T8 sequence: T3 sequence with C33R, F34L
# PAX4 [27] = target: T9, PAX4 (Homo sapiens, UniProt O43316 9-242, R227W)
# T9 sequence: T1 sequence with K192R, R219W
# PRRX1 [28] = target: PRRX1 (Homo sapiens, UniProt P54821 80-166, F113S)
# HOXB6 [29] = target: HOXB6 (Homo sapiens, UniProt P17509 132-218, K202E)
# PRRX1 [30] = target: PRRX1 (Homo sapiens, UniProt P54821 80-166)
# HOXB6 [31] = target: HOXB6 (Homo sapiens, UniProt P17509 132-218)
# Chain of HOXB6 (Homo sapiens, UniProt P17509 132-218) (P17509 132-218): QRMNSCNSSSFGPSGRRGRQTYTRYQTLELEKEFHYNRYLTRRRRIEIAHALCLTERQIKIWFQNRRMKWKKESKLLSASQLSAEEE
# Chain of CRX (Homo sapiens, UniProt O43186 26-111) (O43186 26-111): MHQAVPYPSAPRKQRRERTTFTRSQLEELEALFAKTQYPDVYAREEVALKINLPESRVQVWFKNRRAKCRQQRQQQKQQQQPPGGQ
# Chain of CRX (Homo sapiens, UniProt O43186 26-111, R41L) (O43186 26-111 R41L): as the sequence (O43186 26-111) above, with R16L counted along it
# Chain of CRX (Homo sapiens, UniProt O43186 26-111, E42D) (O43186 26-111 E42D): as the sequence (O43186 26-111) above, with E17D counted along it
# Chain of HOXA2 (Homo sapiens, UniProt O43364 129-215) (O43364 129-215): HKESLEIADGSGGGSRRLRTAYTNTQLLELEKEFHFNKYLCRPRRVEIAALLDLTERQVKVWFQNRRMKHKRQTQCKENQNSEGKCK
# Chain of VAX1 (Homo sapiens, UniProt Q5SQQ9 86-172, T142I) (Q5SQQ9 86-172 T142I): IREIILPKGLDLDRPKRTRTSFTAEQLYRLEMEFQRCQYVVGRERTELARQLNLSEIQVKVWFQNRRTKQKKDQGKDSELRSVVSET
# Chain of HOXA2 (Homo sapiens, UniProt O43364 129-215, R185T) (O43364 129-215 R185T): as the sequence (O43364 129-215) above, with R57T counted along it
# Chain of HOXA2 (Homo sapiens, UniProt O43364 129-215, Y150S) (O43364 129-215 Y150S): as the sequence (O43364 129-215) above, with Y22S counted along it
# Chain of HOXA2 (Homo sapiens, UniProt O43364 129-215, R185K) (O43364 129-215 R185K): as the sequence (O43364 129-215) above, with R57K counted along it
# Chain of VAX1 (Homo sapiens, UniProt Q5SQQ9 86-172) (Q5SQQ9 86-172): as the sequence (Q5SQQ9 86-172 T142I) above, with I57T counted along it
# Chain of VAX1 (Homo sapiens, UniProt Q5SQQ9 86-172, K157R) (Q5SQQ9 86-172 K157R): as the sequence (Q5SQQ9 86-172 T142I) above, with I57T, K72R counted along it
# Chain of HOXC10 (Homo sapiens, UniProt Q9NYD6 254-340, K271E) (Q9NYD6 254-340 K271E): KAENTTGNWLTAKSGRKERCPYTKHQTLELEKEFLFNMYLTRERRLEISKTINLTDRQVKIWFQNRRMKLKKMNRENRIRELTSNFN
# Chain of MSX2 (Homo sapiens, UniProt P35548 130-214, F161Y) (P35548 130-214 F161Y): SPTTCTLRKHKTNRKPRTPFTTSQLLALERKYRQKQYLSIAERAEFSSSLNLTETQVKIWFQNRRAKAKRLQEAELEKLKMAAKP
# Chain of ALX1 (Homo sapiens, UniProt Q15699 118-204) (Q15699 118-204): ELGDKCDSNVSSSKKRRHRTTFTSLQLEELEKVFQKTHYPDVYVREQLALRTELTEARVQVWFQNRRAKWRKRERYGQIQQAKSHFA
# Chain of PRRX1 (Homo sapiens, UniProt P54821 80-166, F113S) (P54821 80-166 F113S): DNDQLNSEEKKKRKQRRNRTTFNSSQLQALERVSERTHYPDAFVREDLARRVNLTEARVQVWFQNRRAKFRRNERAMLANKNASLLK
# Chain of PRRX1 (Homo sapiens, UniProt P54821 80-166) (P54821 80-166): as the sequence (P54821 80-166 F113S) above, with S34F counted along it
# Chain of HOXB6 (Homo sapiens, UniProt P17509 132-218, K202E) (P17509 132-218 K202E): as the sequence (P17509 132-218) above, with K71E counted along it
# Chain of ALX1 (Homo sapiens, UniProt Q15699 118-204, L144R) (Q15699 118-204 L144R): as the sequence (Q15699 118-204) above, with L27R counted along it
# Chain of HOXC10 (Homo sapiens, UniProt Q9NYD6 254-340) (Q9NYD6 254-340): as the sequence (Q9NYD6 254-340 K271E) above, with E18K counted along it
# Chain of MSX2 (Homo sapiens, UniProt P35548 130-214, R199I) (P35548 130-214 R199I): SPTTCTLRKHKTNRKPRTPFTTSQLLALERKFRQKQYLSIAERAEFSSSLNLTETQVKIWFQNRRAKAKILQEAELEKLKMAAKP
# Chain of ALX1 (Homo sapiens, UniProt Q15699 118-204, L144V) (Q15699 118-204 L144V): as the sequence (Q15699 118-204) above, with L27V counted along it
# Chain of MSX2 (Homo sapiens, UniProt P35548 130-214) (P35548 130-214): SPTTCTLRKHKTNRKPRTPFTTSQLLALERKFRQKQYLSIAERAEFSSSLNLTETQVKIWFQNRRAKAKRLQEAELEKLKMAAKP
sequence,measurement,setting,value
CGCTCGCC,binding signal,CRX [1],"7.99 upbm affinity estimate (log intensity, higher = more binding, comparable within an allelic series)"
same,binding signal,CRX [2],"8.05 upbm affinity estimate (log intensity, higher = more binding, comparable within an allelic series)"
same,binding signal,MSX2 [3],"9.42 upbm affinity estimate (log intensity, higher = more binding, comparable within an allelic series)"
same,binding signal,ALX1 [4],"6.31 upbm affinity estimate (log intensity, higher = more binding, comparable within an allelic series)"
same,binding signal,ALX1 [5],"6.41 upbm affinity estimate (log intensity, higher = more binding, comparable within an allelic series)"
same,binding signal,MSX2 [6],"9.46 upbm affinity estimate (log intensity, higher = more binding, comparable within an allelic series)"
same,binding signal,VAX1 [7],"6.87 upbm affinity estimate (log intensity, higher = more binding, comparable within an allelic series)"
same,binding signal,MSX2 [8],"9.5 upbm affinity estimate (log intensity, higher = more binding, comparable within an allelic series)"
same,binding signal,VAX1 [9],"7.1 upbm affinity estimate (log intensity, higher = more binding, comparable within an allelic series)"
same,binding signal,CRX [10],"8.16 upbm affinity estimate (log intensity, higher = more binding, comparable within an allelic series)"
same,binding signal,ALX1 [11],"6.39 upbm affinity estimate (log intensity, higher = more binding, comparable within an allelic series)"
same,binding signal,VAX1 [12],"7.05 upbm affinity estimate (log intensity, higher = more binding, comparable within an allelic series)"
CGGCGTCC,binding signal,CRX [1],"7.94 upbm affinity estimate (log intensity, higher = more binding, comparable within an allelic series)"
same,binding signal,HOXC10 [13],"10 upbm affinity estimate (log intensity, higher = more binding, comparable within an allelic series)"
same,binding signal,CRX [2],"8 upbm affinity estimate (log intensity, higher = more binding, comparable within an allelic series)"
same,binding signal,HOXC10 [14],"10.1 upbm affinity estimate (log intensity, higher = more binding, comparable within an allelic series)"
same,binding signal,CRX [10],"8.06 upbm affinity estimate (log intensity, higher = more binding, comparable within an allelic series)"
ATTAATCC,binding signal,CRX [1],"13.5 upbm affinity estimate (log intensity, higher = more binding, comparable within an allelic series)"
same,binding signal,PAX4 [15],"11.6 upbm affinity estimate (log intensity, higher = more binding, comparable within an allelic series)"
same,binding signal,CRX [2],"13.6 upbm affinity estimate (log intensity, higher = more binding, comparable within an allelic series)"
same,binding signal,PITX2,"13.4 upbm affinity estimate (log intensity, higher = more binding, comparable within an allelic series)"
same,binding signal,PAX4 [16],"10.9 upbm affinity estimate (log intensity, higher = more binding, comparable within an allelic series)"
same,binding signal,CRX [10],"13.5 upbm affinity estimate (log intensity, higher = more binding, comparable within an allelic series)"
CGGCACGA,binding signal,CRX [1],"8.45 upbm affinity estimate (log intensity, higher = more binding, comparable within an allelic series)"
same,binding signal,NKX2-6 [17],"9.55 upbm affinity estimate (log intensity, higher = more binding, comparable within an allelic series)"
same,binding signal,CRX [2],"8.43 upbm affinity estimate (log intensity, higher = more binding, comparable within an allelic series)"
same,binding signal,VAX1 [7],"6.96 upbm affinity estimate (log intensity, higher = more binding, comparable within an allelic series)"
same,binding signal,VAX1 [9],"7.11 upbm affinity estimate (log intensity, higher = more binding, comparable within an allelic series)"
same,binding signal,CRX [10],"8.41 upbm affinity estimate (log intensity, higher = more binding, comparable within an allelic series)"
same,binding signal,VAX1 [12],"7.16 upbm affinity estimate (log intensity, higher = more binding, comparable within an allelic series)"
CCGGGGCG,binding signal,CRX [1],"8.1 upbm affinity estimate (log intensity, higher = more binding, comparable within an allelic series)"
same,binding signal,HOXA2 [18],"7.04 upbm affinity estimate (log intensity, higher = more binding, comparable within an allelic series)"
same,binding signal,CRX [2],"8.23 upbm affinity estimate (log intensity, higher = more binding, comparable within an allelic series)"
same,binding signal,HOXA2 [19],"10 upbm affinity estimate (log intensity, higher = more binding, comparable within an allelic series)"
same,binding signal,HOXA2 [20],"10.3 upbm affinity estimate (log intensity, higher = more binding, comparable within an allelic series)"
same,binding signal,CRX [10],"8.38 upbm affinity estimate (log intensity, higher = more binding, comparable within an allelic series)"
same,binding signal,HOXA2 [21],"7 upbm affinity estimate (log intensity, higher = more binding, comparable within an allelic series)"
CCGGTCCC,binding signal,CRX [1],"8.46 upbm affinity estimate (log intensity, higher = more binding, comparable within an allelic series)"
same,binding signal,PAX4 [15],"9.29 upbm affinity estimate (log intensity, higher = more binding, comparable within an allelic series)"
same,binding signal,PAX4 [22],"9.34 upbm affinity estimate (log intensity, higher = more binding, comparable within an allelic series)"
same,binding signal,CRX [2],"8.54 upbm affinity estimate (log intensity, higher = more binding, comparable within an allelic series)"
same,binding signal,NKX2-6 [23],"9.32 upbm affinity estimate (log intensity, higher = more binding, comparable within an allelic series)"
same,binding signal,PAX4 [24],"9.4 upbm affinity estimate (log intensity, higher = more binding, comparable within an allelic series)"
same,binding signal,PAX4 [25],"9.28 upbm affinity estimate (log intensity, higher = more binding, comparable within an allelic series)"
same,binding signal,PAX4 [16],"9.27 upbm affinity estimate (log intensity, higher = more binding, comparable within an allelic series)"
same,binding signal,NKX2-6 [26],"9.15 upbm affinity estimate (log intensity, higher = more binding, comparable within an allelic series)"
same,binding signal,PAX4 [27],"9.3 upbm affinity estimate (log intensity, higher = more binding, comparable within an allelic series)"
same,binding signal,CRX [10],"8.54 upbm affinity estimate (log intensity, higher = more binding, comparable within an allelic series)"
GGACCGCC,binding signal,CRX [1],"8.02 upbm affinity estimate (log intensity, higher = more binding, comparable within an allelic series)"
same,binding signal,PRRX1 [28],"9.27 upbm affinity estimate (log intensity, higher = more binding, comparable within an allelic series)"
same,binding signal,HOXB6 [29],"8.98 upbm affinity estimate (log intensity, higher = more binding, comparable within an allelic series)"
same,binding signal,HOXA2 [18],"7.28 upbm affinity estimate (log intensity, higher = more binding, comparable within an allelic series)"
same,binding signal,CRX [2],"8.13 upbm affinity estimate (log intensity, higher = more binding, comparable within an allelic series)"
same,binding signal,PITX2,"7.63 upbm affinity estimate (log intensity, higher = more binding, comparable within an allelic series)"
same,binding signal,HOXA2 [19],"10.2 upbm affinity estimate (log intensity, higher = more binding, comparable within an allelic series)"
same,binding signal,HOXA2 [20],"10.4 upbm affinity estimate (log intensity, higher = more binding, comparable within an allelic series)"
same,binding signal,CRX [10],"8.16 upbm affinity estimate (log intensity, higher = more binding, comparable within an allelic series)"
same,binding signal,PRRX1 [30],"9.42 upbm affinity estimate (log intensity, higher = more binding, comparable within an allelic series)"
same,binding signal,HOXA2 [21],"7.23 upbm affinity estimate (log intensity, higher = more binding, comparable within an allelic series)"
same,binding signal,HOXB6 [31],"9.08 upbm affinity estimate (log intensity, higher = more binding, comparable within an allelic series)"

# From PMC11006913
